Assay results from publication PMC8769072, “Proteome‐scale mapping of binding sites in the unstructured regions of the human proteome” (Molecular Systems Biology, 2022).

B1: EXOSC10, Q01780 (peptide)
chain: EISNRWKLAQVQVQKD
B2: SPATA31A6, Q5VVP1 (peptide)
chain: WPLLRKQLEGRLALPS
B3: SIPA1L1, O43166 (peptide)
chain: DWSNLVDAAKAYEVQR
B4: AGAP7P, Q5VUJ5 (peptide)
chain: KWPSLATLAATPISSS
B5: TEX14, Q8IWB6 (peptide)
chain: GPPSLNYIPPVLQLSG
B6: ANXA7, P20073 (peptide)
chain: PPSQSYGGGPAQVPLP
B7: DISP2, A7MBM2 (peptide)
chain: LWLALRETVYDPSLPA
B8: TADA3, O75528 (peptide)
chain: WKTLKERESILKLLDG
B9: NCKAP5L, Q9HCH0 (peptide)
chain: GGLLHWERLLGGLGGE
B10: MFSD9, Q8NBP5 (peptide)
chain: AWSDVVGRRSSLLAAI
B11: SRARP, Q8NEQ6 (peptide)
chain: STWGTVKDSLKALSSA
B12: IL16, Q14005 (peptide)
chain: SISSQVSSAVMKSLLA
B13: CD3E, P07766 (peptide)
chain: GTHWRVLGLALLSVGV
B14: KMT2A, Q03164 (peptide)
chain: AWKSLTDKVQEARSNA
B15: AP2A1, O95782 (peptide)
chain: AQDFFQRWKQLSLPQQ
B16: PAX1, P15863 (peptide)
chain: SIPRSWPSAHSVSNIL
B17: FIGN, Q5HY92 (peptide)
chain: LWPVLRSDAFSGLTAL
B18: NFKBIE, O00221 (peptide)
chain: VTAGWTWPALRTLSSL
B19: PDCD1, Q15116 (peptide)
chain: MQIPQAPWPVVWAVLQ
B20: GNL3, Q9BVP2 (peptide)
chain: EVAFGKEGLWKLLGGF
B21: HSH2D, Q96JZ2 (peptide)
chain: DRSWHQMVVRALSSQE
B22: TMX3, Q96JJ7 (peptide)
chain: MAAWKSWTALRLAATV
B23: ATP8B3, O60423 (peptide)
chain: SFWLFRVSPTTFPFLY
B24: PRPF40B, Q6NWY9 (peptide)
chain: AVPSNASWEQAMKMVV
B25: TTLL6, Q8N841 (peptide)
chain: TNWTLLKSDMNKPHLI
B26: PERM1, Q5SV97 (peptide)
chain: AWKTALLANVGTISAI
B27: MAP2K4, P45985 (peptide)
chain: PYPKWNSVFDQLTQVV
B28: KRT4, P19013 (peptide)
chain: WNLLQQQTTTTSSKNL
B29: MALL, Q13021 (peptide)
chain: PPATSYAPSDVPSGVA
B30: RAB11FIP2, Q7L804 (peptide)
chain: MMLSEQAQKWFPTHVQ
B31: ACY1, Q03154 (peptide)
chain: WQRLQSNPHLKEGSVT

target: CALM1 2-149, P0DP23

Selected by phage display, active:
B1 confidence 2
B2 confidence 2
B3 confidence 3
B4 confidence 3
B7 confidence 3
B8 confidence 3
B9 confidence 2
B10 confidence 2
B11 confidence 2
B12 confidence 2
B13 confidence 3
B14 confidence 2
B15 confidence 2
B16 confidence 2
B17 confidence 3
B18 confidence 2
B20 confidence 2
B21 confidence 2
B22 confidence 2
B23 confidence 2
B24 confidence 2
B25 confidence 2
B26 confidence 2
B27 confidence 3
B28 confidence 3
B30 confidence 2
B31 confidence 2

target: CEP55 160-217, Q53EZ4
Sequence (Q53EZ4 160-217): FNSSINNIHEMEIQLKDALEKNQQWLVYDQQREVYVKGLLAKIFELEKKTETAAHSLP

Selected by phage display, active:
B5 confidence 2
B6 confidence 2
B29 confidence 2

target: AP2B1 700-937, P63010
Sequence (P63010 700-937): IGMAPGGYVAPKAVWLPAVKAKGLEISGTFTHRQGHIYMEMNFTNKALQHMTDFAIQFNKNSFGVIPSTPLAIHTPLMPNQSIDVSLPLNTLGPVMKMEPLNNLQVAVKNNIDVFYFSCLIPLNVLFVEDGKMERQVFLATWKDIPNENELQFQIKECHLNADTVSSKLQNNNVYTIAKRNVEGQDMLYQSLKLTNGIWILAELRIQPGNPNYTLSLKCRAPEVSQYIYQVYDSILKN

Selected by phage display, active:
B19 confidence 4
